From PubChem BioAssay AID720542 (National Center for Advancing Translational Sciences (NCATS), 2013)
Screen size: about 360,000 compounds; about 740 (0.21%) were called active. Not shown: some 2% with an inconclusive outcome. Calls come from the whole dose curve; as a rule, active = well fitted inhibition curve with a large enough effect; inconclusive = small, poorly fitted or top-dose-only effect; inactive = no such curve, though single readings can be large or run the other way. This excerpt belongs to a sample that is enriched for actives.

tested on: Plasmodium falciparum AMA1 (3D7) - RON2 peptide interaction; assay: qHTS for Inhibitors of AMA1-RON; Towards Development of Antimalarial Drug Lead: Primary Screen; settings: AlphaScreen AMA1-biotinylated RON2 peptide binding; series mostly up to 58.2 µM; activity change, negative = inhibition: at the top concentration; note: nearly all actives have a fitted effect of over 45% in size;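 for activity change, negative = inhibition: 0% = vehicle wells and -100% = peptide control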
From the text: Plasmodium, the causative agent of malaria, is one of the world's deadliest parasitic diseases. Currently there is no vaccine available and there is widespread resistance to common anti-malarial drugs. This warrants novel, alternative approaches for developing improved therapy. During infection, one such essential interaction is between two parasite proteins, the apical membrane antigen1 (AMA1) that is translocated onto the merozoite surface and the rhoptry neck protein 2 (RON2), which is transferred to the red blood cells (RBC) membrane during invasion (Besteiro et.al., 2009). Recently, the Miller lab has shown that the interaction between AMA1 and RON2 is essential for junction formation of the parasite with the host cell (Srinivasan et.al., 2011). The binding of the RON2 peptide to the hydrophobic pocket in AMA triggers the formation of the moving junction which provides a firm anchor for the parasite to pull itself into the RBC using its actin-myosin motor; an irreversible step that commits the parasite for invasion. Only one AMA1 and RON2 genes exists in Plasmodium and there are no alternate pathways. Moreover, the region corresponding to RON2 peptide is conserved in all P. falciparum isolates for which sequences are available. The key residues in the AMA1 hydrophobic pocket that binds RON2 are also conserved and indicate a functional constraint governing this essential step in invasion since a short RON2 peptide (RON2L) corresponding to the binding region on AMA1 is sufficient to compete with the native RON2 protein and inhibits invasion (Tonkin et.al, 2011). Therefore, developing small molecule inhibitors of this interaction offers a promising target opening a new arena for anti-malarial therapeutics drug design.
In collaboration with the Miller lab, a quantitative High Throughput Screen using the AlphScreen technology was developed using a recombinant his-tagged AMA1 and a biotinylated RON2 peptide. This fluorescent screen was assayed against the NIH Molecular Libraries Small Molecule Repository (MLSMR). Inhibition of this protein-protein interaction is the desired outcome of this assay. However, due the limitations of this AlphaScreen assay, a large number of artifacts were observed. An AlphaScreen counterscreen was run to identify the true inhibitors, triage compound activity, and weed out false positives.
NIH Chemical Genomics Center [NCGC]
NIH Molecular Libraries Probe Centers Network [MLPCN]
Assay Submitter (PI): Louis Miller, National Institute of Allergy and Infectious Disease (NIAID)
Two microliters of his-tagged AMA1 3D7 allele protein (final concentration 25 nM) was dispensed into a 1,536-well assay plate. Small molecules and positive control peptides were pin-transferred (23 nL or 46 nL) via Kalypsys pin-tool equipped with a 1,536-pin array, resulting in final compound and peptide concentration ranges of 91.5 nM - 57.2 µM, and 15.6 nM - 2.00 µM, respectively. Unlabeled RON2 peptide or R1 peptide ([…]) that specifically binds the 3D7 AMA1 was used as a positive control that inhibited the binding of RON2L to AMA1. After 15 minutes incubation, 1 uL of biotinylated RON2 peptide (final concentration 25 nM) or buffer were dispensed and the assay plate was incubated for an additional 30 minutes at room temperature and protected from light. This was followed by an addition of 1 uL mixture of donor and acceptor beads (10 ug/mL final concentrations for each). The plates were incubated for 30 min at room temperature and read using the EnVision(R) plate reader (PerkinElmer). Maximum inhibition response was normalized to the positive control signal while no inhibition response was normalized to the DMSO treated wells.
Potency is the fitted concentration of half-maximal effect.

Structure (SMILES) | activity change, negative = inhibition | Potency
O=c1ccc2c(-c3ccccc3S(=O)(=O)O)c3ccc(O)c(O)c3oc-2c1O | – | 5.01 µM (active)
CCOCCCN(C)C1CCN(C(=O)c2oc3ccccc3c2NC(=O)COc2cccc(C)c2)CC1 | -11.2% (inactive) | –
Cc1ccc(CN2CC(C(=O)N3CCN(S(=O)(=O)c4ccccc4)CC3)CC2=O)cc1 (stereo unspecified) | 2.11% (inactive) | –
COc1ccc(CCNC(=O)C(=O)NCC2OCCN2S(=O)(=O)c2ccc(OC)c(C)c2)cc1 (stereo unspecified) | 9.2% (inactive) | –
C/C=C/C=C/C(=O)OCC(=O)Nc1ccc(Cl)cc1 | -15.1% (inactive) | –
CC(=O)Nc1ccc(S(=O)(=O)Nc2nc3n(n2)C(c2ccccc2)CC(=O)N3)cc1 (stereo unspecified) | -0.175% (inactive) | –
C=CC(=O)Nc1ccc(Nc2ccnc(Nc3ccc(N4CCN(C)CC4)cc3)n2)cc1 | – | 15.8 µM (active)
CC(=O)Nc1nc(C)c(Cc2ccccc2)c(=O)[nH]1 | 3.67% (inactive) | –
CN1OC[C@@H]2CN(S(=O)(=O)c3cccc(C(F)(F)F)c3)[C@H](c3ccc(-c4cc5ccccc5o4)cc3)C[C@@H]21 | 6.6% (inactive) | –
CCOc1ccccc1-n1c(SCC(=O)NCc2ccco2)nnc1-c1ccncc1 | -7.89% (inactive) | –
CCOc1cc(C(=O)N(Cc2ccccc2)c2ccc(C)cc2)ccc1OCC(=O)N1CCOCC1 | 6.38% (inactive) | –
CC1(C)O[C@@H]2[C@H](O1)[C@@H](COS(=O)(=O)O)O[C@H]2n1ccc(=O)[nH]c1=O | 0.295% (inactive) | –
Cc1cc(NC(=O)CSc2nnnn2-c2ccc(F)cc2)no1 | 12.3% (inactive) | –
COc1ccc(C2CC(c3ccc(Cl)cc3Cl)Nc3nc(N)nn32)cc1OC (stereo unspecified) | -7.14% (inactive) | –
CC(c1ccco1)N(C(=O)COc1ccccc1[N+](=O)[O-])c1ccccn1 (stereo unspecified) | 3.66% (inactive) | –
CN(C)c1ccc(Nc2c3c4c(cccc4n(C)c2=O)C(=O)c2ccccc2-3)cc1 | – | 4.47 µM (active)
CC(C)NC(=O)Nc1ccc2c(c1)C(=O)N([C@H](C)CO)C[C@H](C)[C@@H](CN(C)Cc1ccc(C(F)(F)F)cc1)OCCCC[C@@H](C)O2 | 12.3% (inactive) | –
COC(=O)c1ccc2ccccc2c1OC1OC(CO)C(O)C(O)C1NC(C)=O (stereo unspecified) | 6.75% (inactive) | –
COc1cc(C(=O)OCC(=O)N(CC(C)C)C2CCS(=O)(=O)C2)ccc1OCC(C)C (stereo unspecified) | 8.24% (inactive) | –
CSCc1cc(N2CCOCC2)nc(SCc2ccc(Cl)cc2Cl)n1 | -1.83% (inactive) | –
O=C(Nc1ccccc1-c1nnn(CC(=O)N2CCCc3ccccc32)n1)c1cccc(Cl)c1 | -16.6% (inactive) | –

Structure (SMILES) | activity change, negative = inhibition | Potency
N#Cc1ccc(/C=C2\CCn3c2nc2cc(C(=O)O)ccc2c3=O)cc1 | -7.09% (inactive) | –
COc1cc(Cl)c(C)cc1NC(=O)CSc1nnc(CN2CCCC2)o1 | 75.1% (inactive) | –
COCCNC(=O)Nc1ccc2nc(-c3ccco3)c(-c3ccco3)nc2c1 | – | 7.08 µM (active)
CN(C)/C=C(/C(=O)c1ccc(F)cc1)S(=O)(=O)c1ccc(F)cc1 | -2.22% (inactive) | –
O=C(O)c1ccc2c(=O)n3c(nc2c1)/C(=C/c1ccc(OC(F)F)cc1OC(F)F)CC3 | – | 20 µM (active)
O=C(CSc1nnc(-c2ccncc2)o1)Nc1cccc(Cl)c1 | 8.5% (inactive) | –
CCCCN(C(=O)CSCc1ccc(C)cc1)c1c(N)n(Cc2ccccc2)c(=O)[nH]c1=O | -24.8% (inactive) | –
COCCN(C(=O)c1ccco1)c1nnc(-c2ccc(OC)cc2)s1 | 3.14% (inactive) | –
COc1nc(N(C)C)nc(N2CC(=O)N(CCNS(=O)(=O)c3ccc(C)cc3)C2=N)n1 | 4.54% (inactive) | –
CC1(C)C(c2ccccc2)=NC(c2cccnc2)=[N+]1[O-] | -0.104% (inactive) | –
CCC1SC2=NCCN2C1(O)c1ccc(Cl)cc1 (stereo unspecified) | -8.79% (inactive) | –
CC1CCCN(C(=O)Cn2c(=O)oc3ccccc32)C1 (stereo unspecified) | 19.1% (inactive) | –
Cc1coc(C)c1C(=O)CC1(O)C(=O)N(C)c2ccc(Cl)cc21 (stereo unspecified) | -2.7% (inactive) | –
COc1ccc(CNC(=O)C[C@H]2C[C@H](C(=O)N3CCOCC3)[C@@]3(C)c4[nH]c5cc(CCC(=O)N(C)C)ccc5c4CCN3C2=O)cc1OC | 11.3% (inactive) | –
CSc1ccc(/C=N/N2CCN(Cc3ccccc3Cl)CC2)cc1 | – | 14.1 µM (active)
CS(=O)(=O)c1ccc(Cl)c(NC(=O)COC(=O)c2ncc(Cl)c(Cl)c2Cl)c1 | 7.73% (inactive) | –
CSc1nnc2c(n1)OC(c1cn(C)c3ccccc13)N(C(C)=O)c1ccccc1-2 (stereo unspecified) | 5.41% (inactive) | –
O=C(Nc1cccnc1Oc1ncnc2cc(Cl)ccc12)c1ccc(F)cc1 | -12.6% (inactive) | –
O=C(Nc1ccc(CSc2ccccc2)cc1)c1ccc(CN2CCOCC2)cc1 | -4.5% (inactive) | –
CCOc1ccc(OCC)c(NC(=O)C2CCN(S(=O)(=O)c3c(C)noc3C)CC2)c1 | -11.4% (inactive) | –
O=S1(=O)CCN(Cc2ccccc2Cl)CC1 | -14% (inactive) | –

Structure (SMILES) | activity change, negative = inhibition | Potency
Cc1cc(C)cc(NC(=O)N2CCC(NC(=O)c3ccc(F)cc3)CC2)c1 | 24.4% (inactive) | –
O=S(=O)(c1ccc(Br)cc1)c1nc(-c2ccccc2)oc1NCc1cccnc1 | -2.21% (inactive) | –
N#Cc1cccc(CSc2nnc(CCCO)n2-c2ccccc2)c1 | 11.9% (inactive) | –
CN(C(=O)CN(CCO)CC(=O)N(C)C(C)(C)Cc1ccccc1)C(C)(C)Cc1ccccc1 | 14.9% (inactive) | –
Cc1cc(NC(=O)CSc2nnc(-c3ccc(Cl)s3)o2)no1 | – | 2.24 µM (active)
CCCCC(=O)NNC(=S)NC(=O)C(c1ccccc1)c1ccccc1 | 45.2% (inactive) | –
NC(=O)CC(NC(=O)Cc1ccc(Br)cc1)c1ccc(NC2CC3CCC2C3)c([N+](=O)[O-])c1 (stereo unspecified) | -18% (inactive) | –
COc1ccc(C(CNC(=O)c2ccc(OCc3cscn3)cc2)N2CCCC2)cc1 (stereo unspecified) | -4.79% (inactive) | –
COc1ccc(CNC(=O)COC(=O)C2=Cc3ccccc3OC2)cc1 | 51.9% (inactive) | –
COc1cccc(N(C(=O)c2snc(C(N)=O)c2N)C(C(=O)NCC2CCCO2)c2c[nH]c3ccccc23)c1 (stereo unspecified) | -5.17% (inactive) | –
COC(=O)c1ccc(NC(=O)CSc2nncc3ccc(OC)c(OC)c23)cc1 | -13.1% (inactive) | –
CC1(C(=O)NCC2CCOCC2)Cc2c(-c3cccc(C(N)=O)c3)ccnc2O1 (stereo unspecified) | -0.312% (inactive) | –
NC(=S)Nc1c(Cl)cccc1Cl | -3.62% (inactive) | –
COc1ccc(CNC(=O)c2ccc(NS(=O)(=O)c3ccc4[nH]c(=O)[nH]c4c3)cc2)cc1OC | -5.23% (inactive) | –
C=C1c2c(Cl)ccc(O)c2C(O)=C2C(=O)[C@]3(O)C(O)=C(C(N)=O)C(=O)[C@@H](N(C)C)[C@@H]3[C@@H](O)C12 (stereo partly specified) | – | 1.41 µM (active)
O=C1/C(=C\c2cccnc2)CN(Cc2ccccc2)C/C1=C\c1cccnc1 | -12.8% (inactive) | –
O=C(c1ccc(Br)o1)N(c1ccccn1)C1CCCCC1 | -23.6% (inactive) | –
Cc1c(C)c2c(OCC(=O)N[C@@H](C(=O)O)c3ccccc3)cc3c(c2oc1=O)CCC(C)(C)O3 | -12.5% (inactive) | –
C=CCc1cccc2cc(C(=O)Nc3ccc(NC(C)=O)cc3)c(=O)oc12 | -3.69% (inactive) | –
